Results filed as inconclusive are left out. A call without a number means that no potency is given here. Calls of active or inactive are those of the source. Unless noted, calls come from the whole dose curve; as a rule, active = well fitted curve in the direction sought with a large enough effect in the repeat runs; inconclusive = weak or mixed curves; inactive = no such curve, though single readings can be large; an effect the other way counts as inactive or inconclusive.
Legend:
[1] = qHTS assay to identify small molecule agonists of the peroxisome proliferator-activated receptor delta (PPARd) signaling pathway - cell viability counter screen (AID 743211); note: nearly all actives have a fitted effect of over 55% in size; note: potency is the fitted concentration of half-maximal effect
Summary of the method: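 Multiplexed format: after the 2 h room-temperature LiveBLAzer B/G FRET step, CellTiter-Glo was added to the same wells. Luminescence after 30 min gave cell viability; compound exposure was 17 h at 37C.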

[2] = molecular target: Peroxisome proliferator-activated receptor delta (Homo sapiens) (UniProt Q03181); assay: qHTS assay to identify small molecule agonists of the peroxisome proliferator-activated receptor delta (PPARd) signaling pathway (AID 743212; calls by dose curve; note: potency is the fitted concentration of half-maximal effect)
Summary of the method: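 Read-out: beta-lactamase FRET fluorescence after 2 h room-temperature incubation with LiveBLAzer B/G substrate. Cells were HEK293H carrying a UAS-bla reporter for PPARd, treated at 37 C with DMSO-dissolved compounds.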

[3] = qHTS assay to identify small molecule antagonists of the peroxisome proliferator-activated receptor delta (PPARd) signaling pathway - cell viability counter screen (AID 743213); note: nearly all actives have a fitted effect of over 50% in size; note: potency is the fitted concentration of half-maximal effect
Summary of the method: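 CellTiter-Glo was added to PPARd-bla HEK293H wells following 17 h compound treatment in the presence of 300 nM L165041. Luminescence was recorded after 30 min at room temperature.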

[4] = molecular target: Peroxisome proliferator-activated receptor delta (Homo sapiens) (UniProt Q03181); assay: qHTS assay to identify small molecule antagonists of the peroxisome proliferator-activated receptor delta (PPARd) signaling pathway (AID 743215; active = well fitted inhibition curve with a large enough effect in the signal ratio in the repeat runs, not every such curve was filed as active; the % refers to the signal ratio;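 note: cells stimulated with agonist L165041 at 300 nM final during compound exposure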; note: potency is the fitted concentration of half-maximal effect)
Summary of the method: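 Screen format: qHTS, antagonist mode. HEK293H PPARd-bla cells received compound and 300 nM L165041 (final), 17 h, 37 C. Beta-lactamase detected via FRET substrate fluorescence, 2 h, room temperature.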

[5] = molecular target: Bile acid receptor (Homo sapiens) (UniProt Q96RI1); assay: qHTS assay to identify small molecule antagonists of the farnesoid-X-receptor (FXR) signaling pathway (AID 743217; active = well fitted inhibition curve with a large enough effect in the signal ratio in the repeat runs, not every such curve was filed as active; the % refers to the signal ratio; note: potency is the fitted concentration of half-maximal effect)
Summary of the method: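 Quantitative HTS, beta-lactamase reporter format: FXR-UAS-bla HEK 293T cells co-treated 16 h at 37 °C with compounds and 50 uM final chenodeoxycholic acid, then read by B/G FRET fluorescence.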

[6] = qHTS assay to identify small molecule agonists of the farnesoid-X-receptor (FXR) signaling pathway - cell viability counter screen (AID 743218); note: nearly all actives have a fitted effect of over 45% in size; note: potency is the fitted concentration of half-maximal effect
Summary of the method: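 Same-well cytotoxicity check on FXR-UAS-bla HEK 293T cells: 5 h attachment, 16 h compound at 37 C, CellTiter-Glo luminescence read at room temperature after 30 min.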

[7] = molecular target: Bile acid receptor (Homo sapiens) (UniProt Q96RI1); assay: qHTS assay to identify small molecule agonists of the farnesoid-X-receptor (FXR) signaling pathway (AID 743220; active = well fitted activation curve with a large enough effect in the signal ratio in the repeat runs, not every such curve was filed as active; the % refers to the signal ratio)
Summary of the method: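 FXR-UAS-bla HEK 293T cells carrying a UAS-driven beta-lactamase reporter were plated for 5 h at 37C/5% CO2, then exposed to DMSO-dissolved Tox21 10K compounds for 16 h at 37C. A LiveBLAzer B/G FRET substrate was loaded for 2 h at room temperature before fluorescence reading.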

[8] = qHTS assay to identify small molecule antagonists of the farnesoid-X-receptor (FXR) signaling pathway - cell viability counter screen (AID 743221; active = well fitted cell-killing curve with a large enough effect in the repeat runs, not every such curve was filed as active; note: nearly all actives have a fitted effect of over 50% in size)
Summary of the method: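 CellTiter-Glo, 30 min RT, luminescence; same wells as the LiveBLAzer FRET read. Cells: FXR-UAS-bla HEK 293T. Treatment: compound with chenodeoxycholic acid 50 uM final, 16 h at 37 C.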

[9] = molecular target: Vitamin D3 receptor (Homo sapiens) (UniProt P11473); assay: qHTS assay to identify small molecule agonists of the vitamin D receptor (VDR) signaling pathway (AID 743222; calls by dose curve)
Summary of the method: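 Using LiveBLAzer B/G FRET detection, agonism was scored in VDR-bla cells exposed overnight (16 h, 37C) to DMSO-dissolved compounds; substrate incubation was 2 h at room temperature.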

[10] = molecular target: Vitamin D3 receptor (Homo sapiens) (UniProt P11473); assay: qHTS assay to identify small molecule antagonists of the vitamin D receptor (VDR) signaling pathway (AID 743223; active = well fitted inhibition curve with a large enough effect in the signal ratio in the repeat runs, not every such curve was filed as active; the % refers to the signal ratio; note: potency is the fitted concentration of half-maximal effect)
Summary of the method: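 After VDR-bla cells are plated and left 4 h at 37C, DMSO-dissolved compounds and 3 nM (final) calcitriol agonist are added. Incubation continues 16 h at 37C; FRET beta-lactamase substrate then develops 2 h at room temperature.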

Sequence of Vitamin D3 receptor (Homo sapiens) (P11473 whole entry, looked up): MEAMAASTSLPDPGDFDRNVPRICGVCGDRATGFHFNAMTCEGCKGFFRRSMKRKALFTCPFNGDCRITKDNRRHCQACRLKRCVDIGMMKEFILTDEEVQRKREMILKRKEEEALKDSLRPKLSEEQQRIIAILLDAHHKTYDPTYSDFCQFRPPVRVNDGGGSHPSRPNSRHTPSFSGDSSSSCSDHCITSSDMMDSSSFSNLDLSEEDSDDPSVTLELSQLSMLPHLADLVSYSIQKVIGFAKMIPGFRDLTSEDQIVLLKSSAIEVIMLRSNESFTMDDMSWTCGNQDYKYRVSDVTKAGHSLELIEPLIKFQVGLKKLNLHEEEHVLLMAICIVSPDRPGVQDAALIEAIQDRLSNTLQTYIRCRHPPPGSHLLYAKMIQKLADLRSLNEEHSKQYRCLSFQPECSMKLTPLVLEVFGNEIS
Sequence of Peroxisome proliferator-activated receptor delta (Homo sapiens) (Q03181 whole entry, looked up): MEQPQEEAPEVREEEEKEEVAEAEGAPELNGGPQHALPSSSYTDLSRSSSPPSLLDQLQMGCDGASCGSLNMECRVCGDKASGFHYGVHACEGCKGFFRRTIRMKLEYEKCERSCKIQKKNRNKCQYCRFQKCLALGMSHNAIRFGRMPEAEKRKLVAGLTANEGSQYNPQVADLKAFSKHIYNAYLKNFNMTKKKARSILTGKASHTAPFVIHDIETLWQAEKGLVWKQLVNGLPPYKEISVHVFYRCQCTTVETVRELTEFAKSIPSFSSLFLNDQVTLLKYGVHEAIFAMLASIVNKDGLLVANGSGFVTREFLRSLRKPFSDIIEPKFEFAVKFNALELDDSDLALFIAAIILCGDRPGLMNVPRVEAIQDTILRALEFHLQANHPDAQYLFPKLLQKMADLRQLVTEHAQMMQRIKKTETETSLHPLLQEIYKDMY
Sequence of Bile acid receptor (Homo sapiens) (Q96RI1 whole entry, looked up): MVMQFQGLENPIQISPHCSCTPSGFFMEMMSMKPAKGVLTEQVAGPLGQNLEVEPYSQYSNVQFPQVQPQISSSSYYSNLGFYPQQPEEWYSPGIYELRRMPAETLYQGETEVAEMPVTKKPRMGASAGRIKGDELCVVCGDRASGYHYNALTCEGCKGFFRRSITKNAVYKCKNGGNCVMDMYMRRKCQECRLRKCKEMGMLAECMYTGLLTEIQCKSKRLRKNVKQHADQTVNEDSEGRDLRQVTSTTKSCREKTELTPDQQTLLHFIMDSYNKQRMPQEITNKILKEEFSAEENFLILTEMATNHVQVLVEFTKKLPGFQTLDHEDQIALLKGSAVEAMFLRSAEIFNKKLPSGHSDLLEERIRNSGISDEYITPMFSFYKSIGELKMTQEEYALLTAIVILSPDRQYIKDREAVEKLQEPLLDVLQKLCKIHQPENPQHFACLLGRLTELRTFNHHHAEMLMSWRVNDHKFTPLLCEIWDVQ

Oc1cccc(Nc2ccccc2)c1
Potency [1]: inactive
Potency [2]: inactive
Potency [3]: inactive
Potency [4]: inactive
Potency [5]: inactive
Potency [6]: inactive
Potency [7]: inactive
Potency [8]: inactive

CC1(C)O[C@@H]2C[C@H]3[C@@H]4C[C@H](F)C5=CC(=O)C=C[C@]5(C)[C@H]4[C@@H](O)C[C@]3(C)[C@]2(C(=O)CO)O1
Potency [1]: inactive
Potency [2]: inactive
Potency [3]: inactive
Potency [4]: inactive
Potency [5]: inactive
Potency [6]: inactive
Potency [7]: inactive
Potency [8]: inactive

COc1cc(C(=O)NC2CCN(C)CC2)ccc1Nc1ncc2c(n1)N(C1CCCC1)CC(F)(F)C(=O)N2C
Potency [1]: 11.3 µM (active)
Potency [2]: inactive
Potency [3]: 7.11 µM (active)
Potency [4]: 14.2 µM (active)
Potency [5]: 22.5 µM (active)
Potency [6]: 17.9 µM (active)
Potency [9]: inactive
Potency [10]: 6.34 µM (active)

Cc1ccccc1N=C(N)Nc1ccccc1C
Potency [1]: inactive
Potency [2]: inactive
Potency [3]: inactive
Potency [4]: inactive
Potency [5]: inactive
Potency [7]: inactive
Potency [8]: inactive
Potency [9]: inactive
Potency [10]: inactive

COc1ccc(OC(=O)N(CC(=O)O)Cc2ccc(OCCc3nc(-c4ccccc4)oc3C)cc2)cc1
Potency [1]: inactive
Potency [2]: 8.41 µM (active)
Potency [3]: inactive
Potency [4]: inactive
Potency [5]: inactive
Potency [8]: inactive
Potency [10]: inactive

CCC(C)(C)OC
Potency [1]: inactive
Potency [2]: inactive
Potency [3]: inactive
Potency [4]: inactive
Potency [5]: inactive
Potency [6]: inactive
Potency [7]: inactive
Potency [8]: inactive

CC(C)=CC(=O)C=C(C)C
Potency [1]: inactive
Potency [2]: inactive
Potency [3]: inactive
Potency [4]: inactive
Potency [5]: inactive
Potency [6]: inactive
Potency [7]: inactive
Potency [8]: inactive
Potency [9]: inactive
Potency [10]: inactive

Clc1cc(Cl)nc(Cl)n1
Potency [1]: inactive
Potency [2]: inactive
Potency [3]: inactive
Potency [4]: inactive
Potency [5]: inactive
Potency [6]: inactive
Potency [7]: inactive
Potency [8]: inactive
Potency [9]: inactive
Potency [10]: inactive

CCOC(=O)OC(C)OC(=O)[C@@H]1N2C(=O)[C@@H](NC(=O)[C@H](N)c3ccccc3)[C@H]2SC1(C)C (some centres not stated)
Potency [1]: inactive
Potency [2]: inactive
Potency [3]: inactive
Potency [4]: inactive
Potency [5]: inactive
Potency [6]: inactive
Potency [7]: inactive
Potency [8]: inactive
Potency [9]: inactive
Potency [10]: inactive

O=C(CCc1ccc(O)cc1)c1c(O)cc(O)cc1O
Potency [1]: inactive
Potency [2]: inactive
Potency [3]: inactive
Potency [4]: inactive
Potency [5]: inactive
Potency [6]: inactive
Potency [7]: inactive
Potency [8]: inactive
Potency [10]: inactive

Cc1cc(C)cc(N)c1
Potency [1]: inactive
Potency [2]: inactive
Potency [3]: inactive
Potency [4]: inactive
Potency [5]: inactive
Potency [6]: inactive
Potency [7]: inactive
Potency [8]: inactive
Potency [9]: inactive
Potency [10]: inactive

CCCCN(CCCC)C(C(N)=O)c1ccc(OC)cc1 (configuration not stated)
Potency [1]: inactive
Potency [2]: inactive
Potency [3]: inactive
Potency [4]: inactive
Potency [6]: inactive
Potency [8]: inactive

CCOC(=O)/C=C/C(=O)OCC
Potency [1]: inactive
Potency [2]: inactive
Potency [3]: inactive
Potency [4]: inactive
Potency [6]: inactive
Potency [8]: inactive
Potency [9]: inactive
Potency [10]: inactive

COc1ccccc1Oc1c(NS(=O)(=O)c2ccc(C(C)(C)C)cc2)nc(-c2ncccn2)nc1OCCO
Potency [1]: inactive
Potency [2]: inactive
Potency [3]: inactive
Potency [4]: inactive
Potency [6]: inactive
Potency [8]: inactive
Potency [10]: inactive

O=C(O)C[C@H](NC(=O)OCc1ccccc1)C(=O)O
Potency [1]: inactive
Potency [2]: inactive
Potency [3]: inactive
Potency [4]: inactive
Potency [6]: inactive
Potency [8]: inactive
Potency [9]: inactive
Potency [10]: inactive

COc1ccccc1N1CCN(CC(O)COc2cccc3ccccc23)CC1 (configuration not stated)
Potency [1]: 26.6 µM (active)
Potency [2]: inactive
Potency [3]: 29.8 µM (active)
Potency [4]: inactive
Potency [6]: inactive
Potency [8]: inactive
Potency [9]: inactive
Potency [10]: inactive

Nc1nnc(-c2ccc([N+](=O)[O-])o2)o1
Potency [1]: inactive
Potency [2]: inactive
Potency [3]: inactive
Potency [4]: inactive
Potency [8]: inactive
Potency [9]: inactive
Potency [10]: inactive

O=C1c2ccccc2C(=O)C1c1nc2ccccc2c(Br)c1O
Potency [1]: inactive
Potency [2]: inactive
Potency [3]: inactive
Potency [4]: inactive
Potency [6]: inactive
Potency [8]: inactive
Potency [9]: inactive
Potency [10]: inactive

CCCCCC[C@@H](O)C/C=C\CCCCCCCC(=O)OCC(O)CO (some centres not stated)
Potency [1]: inactive
Potency [2]: 49 µM (active)
Potency [3]: inactive
Potency [6]: inactive
Potency [8]: inactive
Potency [9]: inactive

CCC(=O)C1CC(C(C)C)CC=C1C (configuration not stated)
Potency [1]: inactive
Potency [2]: inactive
Potency [3]: inactive
Potency [6]: inactive
Potency [8]: inactive

Cc1cc(O)c(C)c(C)c1O
Potency [1]: inactive
Potency [2]: inactive
Potency [3]: inactive
Potency [4]: inactive
Potency [8]: inactive

CO[C@]1(NC(=O)CSC(F)F)C(=O)N2C(C(=O)O)=C(CSc3nnnn3CCO)CO[C@H]21
Potency [1]: inactive
Potency [2]: inactive
Potency [3]: inactive
Potency [4]: inactive
Potency [6]: inactive
Potency [8]: inactive
Potency [9]: inactive
Potency [10]: inactive

O=c1[nH]c2ccc(Cl)cc2o1
Potency [1]: inactive
Potency [2]: inactive
Potency [3]: inactive
Potency [4]: inactive
Potency [6]: inactive
Potency [8]: inactive
Potency [9]: inactive

CCc1ccccc1
Potency [1]: inactive
Potency [2]: inactive
Potency [3]: inactive
Potency [4]: inactive
Potency [6]: inactive
Potency [8]: inactive
Potency [9]: inactive
Potency [10]: inactive

CC(=O)c1ccc([N+](=O)[O-])cc1
Potency [1]: inactive
Potency [2]: inactive
Potency [3]: inactive
Potency [4]: inactive
Potency [6]: inactive
Potency [8]: inactive
Potency [9]: inactive
Potency [10]: inactive

CCC(OCCCOC)OC(C)=O (configuration not stated)
Potency [1]: inactive
Potency [2]: inactive
Potency [3]: inactive
Potency [4]: inactive
Potency [6]: inactive
Potency [8]: inactive
Potency [9]: inactive
Potency [10]: inactive

CN1CC(=O)N2[C@H](c3ccc4c(c3)OCO4)c3[nH]c4ccccc4c3C[C@@H]2C1=O
Potency [1]: inactive
Potency [2]: inactive
Potency [3]: inactive
Potency [4]: inactive
Potency [6]: inactive
Potency [8]: inactive
Potency [9]: inactive
Potency [10]: inactive
